Jurkat NFkB inh – inhibitors of the PMA/ionomycin-induced NF-kB reporter in Jurkat cells. inhibition, % at 4 µM. PMA/ionomycin-induced NF-kB luciferase reporter, luminescence. hit rate 0.53% among 330,000; in the data active = inhibition above about 50%
Gli-Sufu block – Gli-Sufu pathway antagonism; Sufu-KO-LIGHT fibroblasts, Gli luciferase reporter luminescence; AID 588413; hit rate 0.74% among 340,000; inhibition, % at 5 µM;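 active = inhibition above about 55%, limit read from the data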
H9c2 TAG inh – reduces triacylglycerol accumulation in H9c2 cells. Nile Red lipid (TAG) fluorescence; cells loaded with 200 µM oleic acid. inhibition, % at 12.5 µM. hit rate 0.66% among 230,000. AID 651582;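 active = pattern-corrected inhibition of lipid staining of at least 50% with the nuclear-stain viability signal not falling by more than 50%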
Shn3 inh set2 – inhibitors of Schnurri-3 3'UTR reporter in osteoblasts; AID 588674; inhibition, % at 12.5 µM; hit rate 0.52% among 360,000; Clone20 osteoblast Shn3 3'UTR firefly luciferase, 24 h;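 active = mean inhibition of at least 75% with every replicate also reaching 75%; inconclusive = mean inhibition at least 75% but some replicate below; inactive = mean inhibition below 75%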
697 NFkB inh – lowers PMA/ionomycin-induced NF-kB signal in 697 B cells. 697 B-cell NF-kB luciferase reporter, 16 h. inhibition, % at 4 µM. hit rate 0.33% among 330,000. AID 435022; in the data active = inhibition above about 35%
aSyn UTR inh – MLPCN primary screen, SNCA 5' untranslated region. alpha-synuclein 5'UTR reporter, inhibitor activity. inhibition, % (tested at 7.5 µM). hit rate 0.82% among 300,000. AID 1813; in the data active = inhibition above about 60%; inconclusive = no clear call, values can overlap the other calls;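 also: H4 neuroglioblastoma cells stably carrying SNCA 5'UTR luciferase fusion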
Jurkat NFkB conf – inhibitors of the PMA/ionomycin-induced NF-kB reporter in Jurkat cells, retest. Jurkat NF-kB luciferase, 16 h. hit rate 27% among 2,700. AID 435020. inhibition, % at 4 µM. shares compounds with Jurkat NFkB inh;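 active = inhibition reaching about 45% at 4 µM in either replicate, limit read from the data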
Of the large screens only hits and unclear results are named; the others gave an inactive call (follow-up assays come after a bar, where shown). Shown are actives, neighbours in structure and some others; about 2.3% of the full set was active somewhere.

CN1/C(=C\C(=O)c2cccnc2)C(C)(C)c2ccccc21	none
CC(C)(CC(=O)O)CC(=O)Nc1ccccc1Oc1ccccc1	none
Cc1cc(C)c2c(N)c(C(=O)Nc3ccc(F)cc3)sc2n1	none (no result: H9c2 TAG inh) | Jurkat NFkB conf inactive
O=C(Cc1ccc(-n2cccc2)cc1)NCc1ccccc1Cl	none
Cc1ccc(-c2nc(CS(=O)CC(=O)NCCCN3CCN(Cc4ccccc4)CC3)c(C)o2)cc1 (stereo not drawn)	none (no result: H9c2 TAG inh)
CCN1CCN(CC(=O)c2ccc(C)cc2)CC1	none (no result: H9c2 TAG inh)
C[C@@H]1C=CC(=O)O[C@@H]1c1ccc(Cl)cc1	Jurkat NFkB inh 96 (no result: H9c2 TAG inh, Shn3 inh set2) | Jurkat NFkB conf 97
Cc1ccc2c(c1)N(C(=O)CSc1nncn1C)C(C)(C)c1ssc(=S)c1-2	Jurkat NFkB inh 53 | Jurkat NFkB conf inactive
CC1(C)NC(=O)N(CC(=O)Nc2cc(S(=O)(=O)N3CCOCC3)ccc2N2CCOCC2)C1=O	none (no result: Gli-Sufu block, H9c2 TAG inh, Shn3 inh set2)
Cc1ccc(C(=O)NN(C)c2nc3ccccc3nc2C(F)(F)F)cc1	Jurkat NFkB inh 56 | Jurkat NFkB conf inactive
Cc1ccc(C(=O)OCC(=O)c2ccccc2)cc1	none | Jurkat NFkB conf inactive
Cc1cc(N2CCN(Cc3nc(-c4ccc(Cl)cc4)oc3C)CC2)cc(C)n1	none
Cc1cc(C(=O)OCC(N)=O)c(C)n1-c1ccccc1	none
NC(Cc1ccc(Cl)cc1)c1csc(Nc2ccc(C(=O)c3ccccc3)cc2)n1 (stereo not drawn)	none (no result: Jurkat NFkB inh, Gli-Sufu block, 697 NFkB inh, aSyn UTR inh)
CN1CCN(c2ccc(-c3cccc(NC(=O)COc4ccccc4)c3)nn2)CC1	none | Jurkat NFkB conf inactive
Cc1cc(C)nc(NC(=O)/C=C/c2ccccc2Cl)n1	none
O=C(COc1ccccc1)Nc1cccc(-c2nc3cc4ccccc4cc3[nH]2)c1	none (no result: H9c2 TAG inh) | Jurkat NFkB conf inactive
COc1ccc(/C=N/NC(=O)c2cccnc2)cc1CN1CCCc2ccccc21	none (no result: Gli-Sufu block)
C=CCNC(=S)Nc1ccc(C)cc1[N+](=O)[O-]	none
CCc1cccc(NC(=O)COc2ccccc2)c1	none
CN1CCN(c2ccc(NC(=O)CSc3ccccc3)cc2F)CC1	none | Jurkat NFkB conf inactive
CCOc1ccc(Br)cc1/C(C)=N\NC1=NCCN1	Jurkat NFkB inh 70 | Jurkat NFkB conf inactive
O=C(Nc1ccccc1)c1ccc(S(=O)(=O)N2CCC(C(=O)O)CC2)cc1	none
CCOC(=O)c1[nH]c(C=O)c(C(=O)OCC)c1C	Jurkat NFkB inh 59 | Jurkat NFkB conf inactive
O=C(O)CCC(=O)c1ccc2c(c1)OCCO2	none
Cc1nc(NC(=O)c2ccccc2O)sc1C	none (no result: H9c2 TAG inh)
O=C(NC1C=CS(=O)(=O)C1)c1sc2ccccc2c1Cl (stereo not drawn)	Jurkat NFkB inh 56 (no result: H9c2 TAG inh) | Jurkat NFkB conf inactive
COCCCNC(=O)c1ccc2c(=O)n(Cc3ccc(Cl)cc3)c(=S)[nH]c2c1	none (no result: H9c2 TAG inh)
Cc1cccc(OCC(O)Cn2c(=N)n(Cc3ccccc3)c3ccccc32)c1 (stereo not drawn)	Jurkat NFkB inh 62 | Jurkat NFkB conf inactive
O=[N+]([O-])c1nn(-c2ccc3c(c2)OCCO3)n(O)c1=Nc1ccccc1	Jurkat NFkB inh 71, aSyn UTR inh 80 (no result: Gli-Sufu block, H9c2 TAG inh) | Jurkat NFkB conf 89
O=C(Nc1ccc(NC(=O)C23CC4CC(CC(C4)C2)C3)cn1)c1ccco1	none | Jurkat NFkB conf inactive
Cc1ccc(-c2cc(C(=O)Nc3cc(C)ccc3O)no2)cc1	none (no result: Jurkat NFkB inh, 697 NFkB inh)
Oc1cc(NCc2ccc(F)cc2)cc2cccnc12	none (no result: aSyn UTR inh)
Cc1ccccc1NC1=C/C(=N\S(=O)(=O)c2cccs2)c2ccccc2C1=O	Jurkat NFkB inh 51, Shn3 inh set2 98, aSyn UTR inh 114 (no result: H9c2 TAG inh) | Jurkat NFkB conf 84
O=C(Nc1cccc(Br)c1)c1ccc(CSc2ccccc2)cc1	none (no result: H9c2 TAG inh)
CCOc1ccc2ccccc2c1C(=O)N1CCN(c2ccccc2)CC1	Jurkat NFkB inh 68 (no result: H9c2 TAG inh) | Jurkat NFkB conf inactive
COc1ccc([N+](=O)[O-])cc1NC(=O)COC(=O)C=C(C)C	none (no result: aSyn UTR inh)
Cc1cc(C(=O)Nc2ccc3ccccc3c2)c(C)o1	none (no result: H9c2 TAG inh) | Jurkat NFkB conf inactive
O=C(Nc1ccc2ccccc2c1)c1cccc(F)c1	none (no result: H9c2 TAG inh) | Jurkat NFkB conf inactive
COc1cccc2sc(Nc3nnc(-c4ccccc4Cl)o3)nc12	Jurkat NFkB inh 58, aSyn UTR inh 66 | Jurkat NFkB conf inactive
COc1cccc2sc(Nc3nc(-c4ccncc4)cs3)nc12	Jurkat NFkB inh 60, H9c2 TAG inh 57, aSyn UTR inh 105 | Jurkat NFkB conf inactive
Oc1c(-c2cc(-c3ccco3)[nH]n2)ccc2ccccc12	none | Jurkat NFkB conf inactive
CCCCC(CC)CO (stereo not drawn)	none (no result: H9c2 TAG inh, aSyn UTR inh)
Cc1cc(-c2ccc(F)cc2)n2ncc(-c3ccccc3)c2n1	none (no result: Jurkat NFkB inh, Gli-Sufu block, 697 NFkB inh, aSyn UTR inh)
COc1ccc2[nH]c3c(c2c1)CCNC3=O	none
Cc1ccc2[nH]c(O)c(N=Nc3nc4ccccc4s3)c2c1	none
CN1CCN(CCOc2ccc(Cl)c(Cl)c2)CC1	none (no result: H9c2 TAG inh)
Brc1ccc2c(c1)C(C1=NCCN1)c1ccccc1CS2 (stereo not drawn)	Jurkat NFkB inh 60 (no result: H9c2 TAG inh) | Jurkat NFkB conf 56
CN(C)C(=O)CCc1ccc2c3c([nH]c2c1)[C@]1(C)[C@@H](C(=O)N2CCCCC2)C[C@H](CC(=O)NC(C)(C)C)C(=O)N1CC3	none (no result: Jurkat NFkB inh, aSyn UTR inh)
COc1ccc(C)cc1N1CC(C(=O)Nc2ccccc2N2CCCCC2)CC1=O (stereo not drawn)	none (no result: Gli-Sufu block, aSyn UTR inh)
CCc1ccc(NC(=O)c2cc(C(C)C)on2)cc1	none (no result: H9c2 TAG inh) | Jurkat NFkB conf inactive
O=C(N/N=C/c1cccc(Cl)c1)c1c(O)c2c([nH]c1=O)CCCC2	none (no result: Shn3 inh set2)
CSc1nc(C)cc(OCC(=O)N/N=C/c2ccccc2O)n1	Jurkat NFkB inh 52 | Jurkat NFkB conf inactive
COc1ccccc1N1CCN(C(=O)C2c3ccccc3Oc3ccccc32)CC1	Jurkat NFkB inh 55, H9c2 TAG inh 57, aSyn UTR inh 81 | Jurkat NFkB conf inactive
Oc1ccccc1-c1cc(-c2ccco2)[nH]n1	none
Cc1ccc(Oc2ccc(OCC(=O)Nc3ccncc3)cc2)cc1	Jurkat NFkB inh 65, Shn3 inh set2 inconclusive (no result: Gli-Sufu block, aSyn UTR inh) | Jurkat NFkB conf 77
O=C1C=CCC(/C=C/c2ccccc2)O1 (stereo not drawn)	Jurkat NFkB inh 100 (no result: H9c2 TAG inh, Shn3 inh set2) | Jurkat NFkB conf 96
O=C(CSc1ccccc1)Nc1ccc2c(c1)OCCO2	none | Jurkat NFkB conf inactive
O=C(COC(=O)/C=C/c1ccc(S(=O)(=O)N2CCc3ccccc32)cc1)NC1CCS(=O)(=O)C1 (stereo not drawn)	none
Cc1cccn2cc(-c3ccc(Cl)cc3)nc12	none | Jurkat NFkB conf inactive
CCCc1cc(-c2ccc3c(c2)COc2c4ccccc4nn2-3)on1	none | Jurkat NFkB conf inactive
COc1ccc(-n2nnnc2/C=C\Nc2ccccc2C(=O)c2ccccc2)cc1	Jurkat NFkB inh 53 | Jurkat NFkB conf inactive
COc1ccc(C(=O)Nc2ccc(NC(=O)c3cccs3)cc2)cc1Cl	none (no result: H9c2 TAG inh)
Cc1cnc(NC(=O)COc2ccc3c(c2)CCC3)s1	none | Jurkat NFkB conf inactive
COc1ccc(Nc2nc3cc(C)ccc3cc2C#N)c(OC)c1	Jurkat NFkB inh 65 | Jurkat NFkB conf inactive
CCOC(=O)c1ccc(Nc2ncnc3c2cnn3C)cc1	none (no result: H9c2 TAG inh)
NC1=NN(c2c(Cl)cc(Cl)cc2Cl)C(=O)C1	none (no result: Jurkat NFkB inh, 697 NFkB inh, aSyn UTR inh)
O=C(C#Cc1ccccc1)Nc1cccc(F)c1	Jurkat NFkB inh 73 (no result: H9c2 TAG inh) | Jurkat NFkB conf inactive
O=C(NC1CCCc2c1cnn2-c1ccccc1F)c1ccncc1 (stereo not drawn)	none (no result: Jurkat NFkB inh, Gli-Sufu block, 697 NFkB inh, aSyn UTR inh)

Screening results from PubChem.
